# The list is not random: actives were taken first. Their share in the collection is about 2.4%.
# D2 antagonist – HTS Assay for Allosteric Antagonists of the Human D2 Dopamine Receptor: Primary Screen for Antagonists; HEK293 TREx D2 cells, calcium flux, dopamine EC80; inhibition, % at 10 µM; actives 2% (n = 340,000); AID 485344, 2010; D(2) dopamine receptor (Homo sapiens), P14416; in the data active means inhibition above about 30%; inactive means below that, where a call was filed
# Target sequence (P14416 whole entry, looked up): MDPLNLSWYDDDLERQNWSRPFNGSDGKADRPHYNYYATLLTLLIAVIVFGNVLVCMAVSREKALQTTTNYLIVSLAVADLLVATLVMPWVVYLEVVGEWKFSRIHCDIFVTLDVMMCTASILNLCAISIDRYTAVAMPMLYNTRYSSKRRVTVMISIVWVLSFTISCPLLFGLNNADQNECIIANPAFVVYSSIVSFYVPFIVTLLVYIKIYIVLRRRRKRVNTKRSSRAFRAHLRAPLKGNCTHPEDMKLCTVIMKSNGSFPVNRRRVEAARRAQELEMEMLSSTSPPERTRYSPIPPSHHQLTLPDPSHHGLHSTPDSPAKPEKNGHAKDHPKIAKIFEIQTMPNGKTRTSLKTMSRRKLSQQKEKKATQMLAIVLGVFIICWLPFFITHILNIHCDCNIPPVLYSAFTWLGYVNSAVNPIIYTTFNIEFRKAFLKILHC
#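 Antagonism is scored as inhibition of an EC80 dopamine-evoked calcium signal in a force-coupled, tetracycline-inducible HEK293 T-REx D2 line, with compound present 180 s before agonist.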
# D2 ag-1 – Beta-Arrestin HTS for Positive Allosteric Modulators of the Human D2 Dopamine Receptor: Agonists | D(2) dopamine receptor (Homo sapiens), P14416 | actives 0.084% (n = 360,000) | activation, % (concentration not given with the values) | AID 624465, 2012 | DiscoveRx PathHunter D2 beta-arrestin, luminescence, 90 min; 100% = 57 uM dopamine signal; in the data active means activation above about 40%; inconclusive means between about 15% and that limit
#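 Agonist mode: compounds alone added to overnight-plated D2 PathHunter cells for 90 min at 37 C, with 57 uM final dopamine (EC100) defining full response. Beta-arrestin recruitment detected by chemiluminescent reagent, read after 1 h at ambient temperature.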
# D2 ag-2 – HTS Assay for Allosteric Agonists of the Human D2 Dopamine Receptor: Primary Screen for Agonists; HEK293 T-REx D2 cells, calcium flux agonist mode; activation, % at 2 µM; actives 0.53% (n = 340,000); AID 485358, 2010;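 active means activation over 3 SD above normal in the single-dose calcium agonist read, cut at about 30% in these data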
#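 Tetracycline-induced HEK293 T-REx cells with force-coupled D2 receptor, plated overnight at 30 C, loaded with no-wash calcium dye. After a 10 s baseline, compound was pin-added and calcium flux read kinetically for 180 s; calcium rises flagged agonists.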
# D2 PAM-1 – HTS Assay for Positive Allosteric Modulators of the Human D2 Dopamine Receptor: Primary Screen for Potentiators | actives 0.34% (n = 340,000) | HEK293 T-REx D2, calcium flux, EC20 dopamine potentiation | potentiation, % at 10 µM;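 active means potentiation over 3 SD above the plate norm, cut at about 30% in these data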
#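 Calcium flux readout, no-wash dye, 1 read/s. Inducible HEK293 Trex D2 line, overnight 30 C. Compound alone 180 s (agonist flags), then EC20 dopamine, another 180 s to score potentiation.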
# D2 PAM-2 – Beta-Arrestin HTS for Positive Allosteric Modulators of the Human D2 Dopamine Receptor: Potentiators; actives 0.23% (n = 360,000); D(2) dopamine receptor (Homo sapiens), P14416; DiscoveRx D2 beta-arrestin cells, luminescence, 90 min; 100% = 57 uM dopamine signal; potentiation, % (concentration not given with the values); in the data active means potentiation above about 50%; inconclusive means mostly about 30% to 49%
#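 D2 cells co-treated with compound plus 50 nM dopamine (EC20) for 90 min at 37 deg C to detect potentiation. Beta-arrestin recruitment was read as enzyme-fragment luminescence after 1 h at ambient temperature. Full response was set by 57 uM dopamine.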
# A number is an active result; i = inactive; ? = inconclusive; nt = no result given.
SMILES,D2 antagonist,D2 ag-1,D2 ag-2,D2 PAM-1,D2 PAM-2
COc1cc2c(cc1OC)C1=C(C#N)CN(C3CCCCC3)CN1CC2,40,i,i,i,i
Cc1ccc([C@@H]2[C@@H]3C(=O)N(C)C(=O)[C@@H]3[C@]3(C)C(=O)N(CCO)CC(=O)N23)o1,i,i,i,i,i
CCOc1cc(C=O)ccc1OCCSc1ccc(C)cc1,40,i,i,i,i
CCOC(=O)c1c(C(=O)OCC)c(C)n(CCc2ccc(OC)c(OC)c2)c1C,33,i,i,i,i
C=CCn1c(SCC(=O)Nc2c(C)cccc2C)nnc1-c1ccncc1,i,i,i,i,i
O=C(Oc1ccc(Cl)c2cccnc12)c1ccco1,i,i,i,i,i
Cn1nc(C(=O)NCCc2ccc(S(N)(=O)=O)cc2)c2c1-c1ccccc1S(=O)(=O)C2,i,i,i,i,i
Cc1onc(-c2c(F)cccc2Cl)c1C(=O)Nc1ccc(OC(C)C)cc1,nt,nt,i,i,nt
O=C(O)CCCCCNS(=O)(=O)c1cccc2c1C(=O)c1ccccc1C2=O,i,i,i,i,76
COCCn1nnnc1CN1CCN(c2cccc(C(F)(F)F)c2)CC1,i,i,i,i,i
COc1ccccc1NS(=O)(=O)c1ccc(C)c(C(=O)NC2CCN(Cc3ccccc3)CC2)c1,77,i,i,i,i
Cc1nc2sc(C(=O)OCC(=O)N3c4ccccc4CC3C)c(C)c2c(=O)[nH]1 (centres undefined),52,i,i,i,i
O=C(CNC(=O)c1cccs1)N/N=C/c1c(F)cccc1Cl,31,i,i,i,i
COC(=O)c1cc(NC(=O)Cc2cc(OC)c(OC)c(OC)c2)cc(C(=O)OC)c1,40,i,i,i,i
Cc1ccccc1C(=O)NNC(=S)NC(=O)c1ccccc1,i,i,51,i,i
Cc1cc(C)c2sc(NC(=O)CN3C(=O)CCC3=O)nc2c1,i,i,i,i,i
CN1C(=O)/C(=C\c2ccc(N(C)C)cc2)OC1=S,47,i,86,i,i
Cc1nc2ccccc2c2c1C(=O)N(Cc1cccnc1)C2=O,i,i,i,i,i
COc1cc(NC(=S)N2CCN(c3ccccn3)CC2)cc(OC)c1OC,nt,i,nt,nt,i
COc1cc2c(cc1OC)CN(Cc1cccs1)CC2,i,i,i,i,i
Cc1cccn2c(=O)c3cc(C(=O)N4CC(C)CC(C)C4)sc3nc12 (centres undefined),i,i,i,38,i
CC(Oc1ccc(Br)cc1Cl)C(=O)Nc1ccncc1 (centres undefined),i,i,i,i,i
CCn1c(=O)c(C(=O)NNC(=O)c2ccccc2Cl)c(O)c2ccccc21,i,i,i,nt,i
CC(C(=O)Nc1cc(Cl)cc(Cl)c1)N1CCCC1 (centres undefined),89,i,i,i,i
CCOc1ccc2[nH]c3c(NCCOC)ncnc3c2c1,i,i,i,31,i
SMILES,D2 antagonist,D2 ag-1,D2 ag-2,D2 PAM-1,D2 PAM-2
Cc1cc(NC(=O)COC(=O)c2ccc(Cl)cc2)no1,nt,i,nt,nt,i
Cc1[nH]n2c(=O)c3c(nc2c1-c1ccccc1)CCC3,36,i,i,i,i
CCOc1ccc(OCC)c2sc(C)nc12,i,i,i,37,i
NC(=O)c1cccnc1,40,i,i,i,i
CCN(Cc1ccccc1)Cc1ccc(OCc2ccccc2)cc1,31,i,i,i,i
Cc1nc2ccccc2n1CCC(=O)O,i,i,i,i,i
Cc1ccc(Cn2ncc3c(N4CCN(C)CC4)ncnc32)cc1,55,i,i,i,i
O=c1c2ccccc2nnn1CSc1nnc(C2COc3ccccc3O2)n1-c1ccccc1 (centres undefined),i,i,i,i,i
COc1cc(NS(=O)(=O)c2ccc(NC(=O)/C(=C/c3ccccc3Cl)NC(=O)c3ccccc3)cc2)nc(OC)n1,i,i,i,i,i
Cc1ccc(CSCCNC(=O)c2ccc(C)cc2)cc1,32,i,i,i,i
CCOc1ccc(CN2CCN(Cc3cc4ccccc4o3)CC2CCO)cc1 (centres undefined),i,i,i,i,i
CCn1c(SCC(=O)Nc2cc3oc4ccccc4c3cc2OC)nnc1-c1cccs1,45,i,37,i,i
CCOC(=O)C1=CN(Cc2ccc(OC)cc2)C=C(C(=O)OCC)C1c1cccs1,42,i,i,i,i
COC(=O)c1ccc(Cl)c(NC(=O)CN2CCC(C)CC2)c1,i,i,i,i,i
O=C(O)c1cc(-c2ccncc2)nc2ccc(F)cc12,i,nt,i,i,nt
N/C(Cc1ccc(Cl)cc1)=N\OC(=O)c1ccccc1,i,?,i,i,68
COc1ccccc1N1CCN(C2CCCN(Cc3cc(F)cc(F)c3)C2)CC1 (centres undefined),41,i,i,i,i
Cc1ccc(C)c(NC(=O)CN(C)C(=O)c2cccc(S(=O)(=O)N3CCCC3)c2)c1,i,i,i,i,i
Cc1ccc(NC(=O)c2nnn(-c3ccc4c(c3)OCCO4)c2N)cc1,60,i,i,i,i
COc1cc(C(=O)O/N=C(\N)Cc2ccc([N+](=O)[O-])cc2)cc(OC)c1OC,i,?,i,i,?
CN(C)C1(CNC(=O)c2cccc(S(=O)(=O)NCc3ccccc3)c2)CCCCC1,45,i,i,i,i
Cc1ccc(C#CC(C)(O)C(C)(C)C)cn1 (centres undefined),i,i,i,i,i
O=C(CN1CCN(c2ccccn2)CC1)Nc1nc2ccccc2s1,i,i,i,i,i
O=C(COc1ccc(Br)cc1)N1CCN(c2ccccc2)CC1,i,i,i,i,i
NC(=O)COc1ncn(-c2ccccc2)n1,i,i,i,i,i
Cc1csc(=O)n1CCC(=O)OC(C)C(=O)Nc1ccc(N2CCOCC2)cc1 (centres undefined),i,i,i,i,i
